About 83,000 compounds went through this panel and 20% of them were active in at least one assay; those are over-represented in the sample as a whole.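 Interpretation: 100, growth as untreated; towards 0, rising growth inhibition; 0, no net growth; 0 to -100, cell death. Compounds scoring below 10 were considered active.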 Unmarked numbers belong to inactive results. The source made the active and inactive calls.
Tests used:
Assay in all cases: NCI-60 one-dose screen, 48 h (100 = growth as untreated, 0 = no growth, -100 = all killed)
Conditions in all cases: 10 µM unless noted
[1] = tested on: NCI-H23 lung
[2] = tested on: NCI-H226 lung
[3] = tested on: NCI-H322M lung
[4] = tested on: HOP-62 NSCLC
[5] = tested on: NCI-H460 lung
[6] = tested on: NCI-H522 lung
[7] = tested on: A549/ATCC NSCLC
[8] = tested on: 786-0 renal
[9] = tested on: COLO 205 colon
[10] = tested on: DU-145 prostate
[11] = tested on: K-562 leukemia
[12] = tested on: MALME-3M melanoma
[13] = tested on: MDA-MB-231 breast
[14] = tested on: RXF 393 renal
[15] = tested on: SF-268 CNS
[16] = tested on: SF-295 CNS
[17] = tested on: SF-539 CNS
[18] = tested on: UACC-257 melanoma
[19] = tested on: M14 melanoma

`O=C(c1ccccc1O)c1[nH]c(Cl)c(Cl)c1-n1c(C(=O)c2ccccc2O)cc(Cl)c1Cl` was tested. Which growth [1] did it give?
The growth was -10.6% (active).

And the growth [2]?
Its growth is -1.5% (active).

And the growth [3]?
Its growth is -0.432% (active).

What about the growth [4] of the same compound?
The growth was -9.18% (active).

And the growth [5]?
The growth was 0.792% (active).

And the growth [6]?
The growth was -17.9% (active).

And the growth [7]?
Its growth is 3.18% (active).

What about the growth [8] of the same compound?
Its growth is -9.15% (active).

What about the growth [9] of the same compound?
Its growth is -95.7% (active).

And the growth [10]?
The growth was 19.2%.

And the growth [11]?
The growth was 6.74% (active).

What about the growth [12] of the same compound?
The growth was -25.5% (active).

And the growth [13]?
The growth was -31.7% (active).

What about the growth [14] of the same compound?
The growth was -19.4% (active).

And the growth [15]?
The growth was 4.86% (active).

What about the growth [16] of the same compound?
The growth was -25.5% (active).

What about the growth [17] of the same compound?
The growth was 7.94% (active).

What about the growth [18] of the same compound?
Its growth is -24.9% (active).

And the growth [19]?
The growth was -0.41% (active).

Which growth [1] does the source give for `COC(=O)[C@@H](C)C[C@H](Cc1ccccc1)NC(=O)c1nc([C@@H](C[C@H](C(C)C)N(C)C(=O)[C@@H](NC(=O)[C@H]2CCCCN2C)C(C)C)OC(C)=O)sc1C` here?
The growth was 35%.

And the growth [2]?
Its growth is 61.4%.

And the growth [3]?
Its growth is 36.3%.

What about the growth [4] of the same compound?
Its growth is 32.1%.

What about the growth [5] of the same compound?
The growth was 4.31% (active).

What about the growth [6] of the same compound?
Its growth is -12.8% (active).

What about the growth [7] of the same compound?
Its growth is 10.6%.

What about the growth [8] of the same compound?
The growth was 4.94% (active).

And the growth [9]?
The growth was -36.5% (active).

And the growth [10]?
Its growth is 5.34% (active).

And the growth [11]?
Its growth is 8.3% (active).

And the growth [12]?
Its growth is 54%.

And the growth [13]?
The growth was -11.6% (active).

And the growth [14]?
The growth was 44.4%.

And the growth [15]?
Its growth is 17.6%.

And the growth [16]?
The growth was 15.4%.

And the growth [17]?
The growth was -16.5% (active).

And the growth [18]?
The growth was 59.9%.

What about the growth [19] of the same compound?
The growth was -43.4% (active).

Which results are given for `Cn1cc(-c2csc(-c3cn(CCN4CCOCC4)c4ccc(F)cc34)n2)c2cccnc21`?
growth [1]: 22.5%; growth [2]: 16.6%; growth [3]: 73.3%; growth [4]: 8.52% (active); growth [5]: 44.6%; growth [6]: -0.645% (active); growth [7]: 22.5%; growth [8]: 56.3%; growth [9]: 15.9%; growth [10]: 40.1%; growth [11]: 9.34% (active); growth [12]: 53%; growth [13]: 35.1%; growth [14]: 71%; growth [15]: 41.7%; growth [16]: 29.2%; growth [17]: 61.5%; growth [18]: 71%; growth [19]: 8.08% (active)

How did the growth [1] turn out when `COc1cc(/C=C/[N+](=O)[O-])cc(OC)c1` was run?
Its growth is -47.3% (active).

What about the growth [2] of the same compound?
The growth was -31.2% (active).

What about the growth [3] of the same compound?
The growth was 84.6%.

What about the growth [4] of the same compound?
Its growth is 35.9%.

And the growth [5]?
Its growth is 40.6%.

What about the growth [6] of the same compound?
The growth was -40.1% (active).

What about the growth [7] of the same compound?
The growth was 28.6%.

What about the growth [8] of the same compound?
The growth was -45.3% (active).

What about the growth [9] of the same compound?
The growth was -49.4% (active).

And the growth [10]?
Its growth is -63% (active).

What about the growth [11] of the same compound?
Its growth is 0.863% (active).

And the growth [12]?
The growth was 24.1%.

What about the growth [13] of the same compound?
The growth was 13.4%.

What about the growth [14] of the same compound?
Its growth is -90% (active).

And the growth [15]?
Its growth is 25.7%.

What about the growth [16] of the same compound?
The growth was 46.5%.

And the growth [17]?
The growth was -72.2% (active).

And the growth [18]?
The growth was -16.4% (active).

What about the growth [19] of the same compound?
The growth was -30.1% (active).

How did the growth [1] turn out when `COC(=O)C1CCC(NC(=O)c2csc([C@@H](C[C@H](C(C)C)N(C)C(=O)[C@@H](NC(=O)[C@H]3CCCCN3C)C(C)C)OC(C)=O)n2)CC1` (stereo not given in full) was run?
Its growth is 32%.

And the growth [2]?
Its growth is 17%.

What about the growth [3] of the same compound?
Its growth is 47.8%.

And the growth [4]?
Its growth is 7.46% (active).

What about the growth [5] of the same compound?
The growth was 6.14% (active).

What about the growth [6] of the same compound?
Its growth is -25% (active).

What about the growth [7] of the same compound?
The growth was 15.9%.

What about the growth [8] of the same compound?
Its growth is 13%.

And the growth [9]?
The growth was -71.1% (active).

What about the growth [10] of the same compound?
Its growth is 9.8% (active).

And the growth [11]?
The growth was 10%.

What about the growth [12] of the same compound?
The growth was 57.8%.

And the growth [13]?
Its growth is 12.1%.

And the growth [15]?
Its growth is 22.6%.

And the growth [16]?
The growth was 2.5% (active).

What about the growth [17] of the same compound?
The growth was -10.1% (active).

And the growth [19]?
The growth was 1.47% (active).

`C#Cc1ccc2c(c1)C(c1ccccc1)=NCC(=O)N2C` was tested. Which growth [1] did it give?
The growth was 63.3%.

What about the growth [2] of the same compound?
Its growth is 69%.

What about the growth [3] of the same compound?
Its growth is 77.7%.

And the growth [4]?
The growth was 49.8%.

What about the growth [5] of the same compound?
The growth was 17.4%.

And the growth [6]?
Its growth is 9.39% (active).

And the growth [7]?
Its growth is 53.6%.

And the growth [8]?
Its growth is 59%.

What about the growth [9] of the same compound?
Its growth is 15.8%.

What about the growth [10] of the same compound?
The growth was 70.1%.

What about the growth [11] of the same compound?
Its growth is 15.6%.

What about the growth [12] of the same compound?
The growth was 74.5%.

And the growth [13]?
The growth was 50.8%.

And the growth [14]?
The growth was 83.8%.

And the growth [15]?
Its growth is 58.8%.

And the growth [16]?
The growth was 25%.

And the growth [17]?
Its growth is 41.4%.

What about the growth [18] of the same compound?
The growth was 68.5%.

What about the growth [19] of the same compound?
The growth was 18.5%.

For `O=C(CC1(O)C(=O)Nc2ccc(Cl)cc21)c1ccc(C(=O)NCC2CCC3(CC2)OOC2(CCCCC2)OO3)cc1` (stereo not given), which growth [1] is on record?
Its growth is 32.1%.

What about the growth [2] of the same compound?
The growth was 53.3%.

And the growth [3]?
The growth was 77.7%.

What about the growth [4] of the same compound?
Its growth is -55.4% (active).

And the growth [5]?
Its growth is -55.4% (active).

What about the growth [6] of the same compound?
Its growth is -1.69% (active).

And the growth [7]?
The growth was -55.4% (active).

And the growth [8]?
The growth was -65.6% (active).

And the growth [9]?
Its growth is 1.29% (active).

What about the growth [10] of the same compound?
Its growth is -60.1% (active).

And the growth [11]?
Its growth is -56.9% (active).

What about the growth [12] of the same compound?
Its growth is -51.5% (active).

What about the growth [13] of the same compound?
Its growth is 16.8%.

And the growth [14]?
The growth was 18.5%.

And the growth [15]?
The growth was 32.9%.

What about the growth [16] of the same compound?
The growth was 37.6%.

And the growth [17]?
The growth was -52.5% (active).

And the growth [18]?
Its growth is 37.8%.

What about the growth [19] of the same compound?
Its growth is 52%.

`Clc1cccc(NCOOC2(OOCNc3cccc(Cl)c3)CCCCC2)c1` was tested. Which growth [1] did it give?
The growth was 43.6%.

What about the growth [2] of the same compound?
Its growth is 94.7%.

What about the growth [3] of the same compound?
Its growth is 73.7%.

And the growth [4]?
Its growth is 49.5%.

What about the growth [5] of the same compound?
Its growth is 77.2%.

And the growth [6]?
Its growth is 14.7%.

What about the growth [7] of the same compound?
The growth was 3.1% (active).

And the growth [8]?
Its growth is 10.8%.

What about the growth [9] of the same compound?
The growth was 96.6%.

And the growth [10]?
The growth was 73.3%.

And the growth [11]?
Its growth is -41% (active).

And the growth [12]?
Its growth is 74.5%.

And the growth [13]?
The growth was 81.7%.

What about the growth [14] of the same compound?
The growth was 108%.

And the growth [15]?
The growth was 73.1%.

What about the growth [16] of the same compound?
The growth was 74.8%.

And the growth [17]?
The growth was 16.4%.

What about the growth [18] of the same compound?
The growth was 87.7%.

And the growth [19]?
Its growth is 60.4%.

Source: PubChem BioAssay (NCI)
